JMJD2A Tudor inh: inhibitors of human JMJD2A Tudor domain. 390,000 tested, 4.4% active. Potency, µM (titrated, usually from 114 µM), for inactives: at the highest dose activity change, negative = inhibition, most hits filed as inhibitors. AID 504339. AlphaScreen JMJD2A-Tudor / H3K4me3 peptide binding. O75164; further: on the % scale 0 is the no-effect control and ±100 the full control effect; nearly all actives have a fitted effect of over 50% in size
G9a block: G9a (human) methyltransferase inhibition. Potency, µM (doses to about 102 µM), for inactives: at the highest dose activity, negative = inhibition, most hits filed as inhibitors. G9a H3K9 monomethylation, AlphaScreen, 2 h. Q96KQ7. 350,000 tested, 8.8% active; further: on the % scale 0 is the no-effect control and ±100 the full control effect; nearly all actives have a fitted effect of over 75% in size
Target sequence (Q96KQ7 913-1193 limits assumed): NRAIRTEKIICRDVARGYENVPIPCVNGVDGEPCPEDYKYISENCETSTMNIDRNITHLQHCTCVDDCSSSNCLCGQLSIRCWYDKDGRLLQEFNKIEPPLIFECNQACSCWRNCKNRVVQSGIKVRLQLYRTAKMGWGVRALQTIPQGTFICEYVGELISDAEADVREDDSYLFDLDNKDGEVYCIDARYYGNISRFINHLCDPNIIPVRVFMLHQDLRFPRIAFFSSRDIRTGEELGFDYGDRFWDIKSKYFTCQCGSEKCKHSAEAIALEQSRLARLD
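Chemiluminescent proximity detection of H3K9 monomethylation, read after 10 min bead incubation in the dark. Reaction: 20 nM G9a, 500 nM biotin-H3K9 peptide, 20 uM SAM cofactor, 2 h, room temperature, following 15 min enzyme-compound preincubation.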
HP1b chromo inh: HP1-beta chromodomain-methylated histone interaction inhibition. P83916. Potency, µM (doses to about 114 µM), for inactives: at the top dose activity change, negative = inhibition, usual class: inhibitors. AlphaScreen HP1-beta / biotin-H3K9me3 peptide binding. 390,000 tested, 0.56% active; further: nearly all actives have a fitted effect of over 70% in size
Target sequence (P83916 whole entry, looked up): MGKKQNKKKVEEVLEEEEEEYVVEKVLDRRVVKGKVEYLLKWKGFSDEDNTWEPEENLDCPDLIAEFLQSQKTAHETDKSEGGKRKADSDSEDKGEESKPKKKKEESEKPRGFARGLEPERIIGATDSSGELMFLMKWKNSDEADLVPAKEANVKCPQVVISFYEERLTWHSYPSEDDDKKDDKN
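HP1-beta protein (50 nM final) preincubated 30 min at room temperature with biotinylated H3(1-18)K9me3 peptide (50 nM) in PBS pH 7.4, 0.01% Tween-20, then compound added for 30 min. AlphaScreen streptavidin donor/nickel chelate acceptor beads (10 ug/mL final), 30 min dark, luminescence read.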
BAZ2B block: blocks human BAZ2B; Q9UIF8; AlphaScreen BAZ2B-H3K14Ac peptide displacement; Potency, µM (titrated, usually from 114 µM), inactives show at the top dose activity change, negative = inhibition, actives largely listed as inhibitors; 360,000 tested, 4.4% active; AID 504333; further: on the % scale 0 is the no-effect control and ±100 the full control effect; nearly all actives have a fitted effect of over 60% in size
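Complex of BAZ2B and biotin-H3K14Ac (50 nM apiece) forms over 30 min at RT, then faces library compounds up to 110 uM for another 30 min; AlphaScreen beads added, 20 min dark incubation, luminescence read.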
Sfp inh: Sfp phosphopantetheinyl transferase inhibition; Q9F4F7; Biochemical Sfp PPTase activity, qHTS; Potency, µM, for inactives: largest response in the series, negative = inhibition, hits mostly inhibitors; 310,000 tested, 3.5% active; AID 1490;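 further: the enzyme is Sfp with the accession as filed and its product quenches rhodamine fluorescence; 0% = enzyme reaction without inhibitor and -100% = no enzyme wells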
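Sfp 15 nM + cpd, 15 min RT; start w/ rhodamine-CoA 5 uM, BHQ-2-YbbR 12.5 uM (final); 50 mM Hepes pH 7.6, 10 mM MgCl2, 0.01% NP-40, 0.01% BSA; read 525/598 nm at 0 and 30 min.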
* hit, by the source's call; u = inconclusive; x = no result given; ! = not confirmed by another sample; [ ] = another dose, or the depositor's remark. A selection: hits, their analogues and other compounds. The true share with any hit is near 12%. The call rests on the fitted dose curve; in most records, active means well fitted curve in the direction sought with a large enough effect; inconclusive means small, poorly fitted or top-dose-only effect, or another doubt; inactive means no such curve, though single readings can be large; an effect the other way counts as inactive or inconclusive. Potency means the concentration at half of the fitted maximal effect.

SMILES | JMJD2A Tudor inh | G9a block | HP1b chromo inh | BAZ2B block | Sfp inh
CCCCOC(=O)C1CCCC(C(=O)OCCCC)N1 (stereo not given) | -31% | 50µM* | 38% | -1% | 16%
COc1cc(NS(=O)(=O)c2ccc(Nc3nc(-c4cccc([N+](=O)[O-])c4)cs3)cc2)nc(OC)n1 | u | 50µM* | u | 45µM* | 3%
COC(=O)c1cc(OC)nc(OC)c1 | -5% | -3% | 44% | 4% | 15%
Nc1ccc(Sc2ccc([N+](=O)[O-])cc2)cc1 | u | 56µM* | u | 35µM* | 5%
COc1ccccc1NC(C)C(=O)N/N=C/c1ccccc1OCc1cccc(Br)c1 (stereo not given) | u | 50µM* | -6% | -37% | 7%
Cc1ccc(NC(=O)CNC(=O)c2cccs2)c(O)c1 | -16% | u | -10% | 8% | x
O=C(NCCCCNCCCNC(=O)c1ccccc1)c1ccccc1 | -12% | x | 19% | x | x
O=C1NC(=O)[C@@H]2C3c4ccccc4C=CN3[C@H](C(=O)c3cccs3)[C@H]12 (stereo not given in full) | x | 10µM* | x | -6% | 79µM*
CCC(C)(C)NC(=O)C(c1cccc(OC)c1OC)N(CCC(C)C)C(=O)CCC(=O)Nc1cc(C)on1 (stereo not given) | -6% | 1% | 36% | -21% | 12%
O=C(Cn1ncc(Cl)c(Cl)c1=O)N1CCc2ccccc21 | -8% | -10% | 38% | -6% | -6%
COc1ccccc1/C=N\N=C(\N)c1ccccn1 | -23% | -8% | 32% | -6% | -3%
CCNc1ccc(S(=O)(=O)N(C)C)cc1NCC(=O)Nc1ccc(F)c(Cl)c1 | u | 50µM* | u | u | -2%
Fc1ccc(C2=Nc3cccc4cccc(c34)N2)cc1 | -32% | u | -21% | -33% | 1%
CC(C)(C)C1CCC(=NNC(=O)C(=O)NCc2ccco2)CC1 (stereo not given) | -15% | 20µM* | 25% | u | 3%
CCn1cc(/C=N/NS(=O)(=O)c2ccc(C)cc2)c(C)n1 | -9% | u | 22% | 3% | -15%
CN(C)c1ccc(C(=S)N2CCCCCC2)cc1 | u | 8.9µM* | -26% | u | 45µM*
COc1ccc(OC)c(NC(=O)CCN2CCN(c3ccccc3F)CC2)c1 | -24% | u | -4% | u | u
CCOC(=O)c1cc2n(c1/N=C/N(C)C)-c1ccccc1C2=O | -7% | u | 50% | -2% | 7.9µM*
CC/C(O)=C(\C#N)c1nnc2n1CCCCC2 | 3.5µM* | 2%[0.501 µM] | -12% | 79µM* | 89µM*
COc1ccc(N2C(=O)CC(N3CCN(c4ccc(Cl)cc4)CC3)C2=O)cc1 (stereo not given) | -9% | -6%[0.501 µM] | 21% | -6% | 7%
CCOC(=O)/C(=N\Nc1ccc(Br)cc1)N1CC(C)OC(C)C1 (stereo not given) | u | 3.2µM* | 7% | -31% | -10%
C/C(=N\NC(=O)c1ccc2c(c1)OCO2)c1ccc(NS(C)(=O)=O)cc1 | 2% | x | 13% | x | x
ClCCN1C2=NCCCN2c2ccccc21 | -24% | 24%[12.7 µM] | -1% | -17% | 2%
Cc1ccc(S(=O)(=O)Nc2c(C)n(C)n(-c3ccccc3)c2=O)cc1C(=O)NCc1ccccc1 | -25% | -8%[59 µM] | 24% | 5% | x
Cc1cc(-c2n[nH]c(=S)n2/N=C/C=C/c2ccccc2)n[nH]1 | 10µM* | 1.4µM* | u | u | -15%
SMILES | JMJD2A Tudor inh | G9a block | HP1b chromo inh | BAZ2B block | Sfp inh
CC1CCCC(NC(=O)C2c3ccccc3C(=O)N2Cc2cccs2)C1C (stereo not given) | -14% | 5%[59 µM] | 20% | 5% | 18%
CCCCN(C)C(=O)Cn1ncc2c([nH]c3ccc(C)cc32)c1=O | -8% | -6%[59 µM] | 21% | 8%[57.1 µM] | x
CCOC(=O)N1CCN(C(=O)c2ccc3c(=O)n(-c4ccc(F)cc4)c(=S)[nH]c3c2)CC1 | 79µM* | u | x | -2% | 11%
COc1cccc(NC(=O)Nc2nc(-c3ccc(OC)c(OC)c3)cs2)c1 | u | u | u | u | 2%
c1ccc(-c2ccccc2OCCN2CCOCC2)cc1 | 14µM* | 10µM* | 20µM* | 79µM* | -32%
CSc1nc2ccc(Cl)cc2[nH]1 | -9% | 14%[59 µM] | 11% | -1% | 4%
O=C(O)C1Cc2ccccc2CN1S(=O)(=O)/C=C/c1ccccc1 (stereo not given) | -15% | 14µM* | 38% | 79µM* | -7%
Cc1ccc(CS(=O)(=O)CCC(=O)NCCC(C)C)cc1 | 2% | -7%[59 µM] | 24% | 2% | 15%
O=C(CCN1CCCCC1)Nn1c(=S)[nH]c2ccccc2c1=O | 0.71µM* | u | 16% | u | 50µM*
O=C(/C=C/c1ccc(Br)o1)NCCCN1CCOCC1 | -10% | 22µM* | 17% | u | 18µM*
CCn1c(N)c(C(=O)NCCCOC)sc1=S | -24% | 28µM* | 50µM* | u | 20µM*
CCc1cccc(CC)c1-n1c(-c2cccnc2)n[nH]c1=S | u | u | 22% | -23% | -10%
CC(C)c1nc2sc(C(=O)O)c(N)c2c2c1CCCC2 | -17% | u | 13% | -38% | 56µM*
Cc1nn(C)cc1CN(C)C(=O)c1cc(COc2ccc(F)cc2F)on1 | -8% | 7% | 5% | 1% | 14%
O=C1CC(c2ccco2)c2ccc3ccccc3c2N1 (stereo not given) | u | 50µM* | -15% | 50µM* | -4%
CC(=O)N1CCc2cc(S(=O)(=O)Nc3cccc(C(F)(F)F)c3)ccc21 | 89µM* | 6% | 9% | 3% | 7%
C=CCn1c(CCSCc2ccc(OC)c(C)c2)n[nH]c1=S | -34% | 2µM* | 30% | -38% | 11%
Cc1ccc(CNC(=O)CCc2nnc(Cc3ccc(-c4ccccc4)cc3)o2)o1 | -12% | -7% | 12% | -27% | 22µM*
Cc1ccc(C)c(NC(=O)CSc2ccc(-c3ccco3)nn2)c1 | -7% | -14%[59 µM] | 32% | -25% | 14µM*
CC(C)(C)c1ccc(/C=C/C(=O)N2CCN(c3ncccn3)CC2)cc1 | -1% | 18%[59 µM] | 23% | 2% | -14%
C=CCOc1ccc(C2C(C(=O)c3ccco3)=C(O)C(=O)N2c2nnc(C)s2)cc1 (stereo not given) | 28µM* | -7%[12.7 µM] | -9% | 79µM* | 7.1µM*
COC(=O)Cc1[nH]c(=S)[nH]c1C(=O)OC | 3.2µM* | x | 7% | -5% | 56µM*
C=CCn1c(N)c(C(=O)N2CCOCC2)sc1=S | -21% | u | -27% | -17% | -22%
CCCCC[C@H](O)/C=C/[C@@H]1[C@@H](C/C=C\CCCC(=O)OC)[C@@H](O)C[C@H]1O | 22µM* | 40µM* | u | 14µM* | 25µM*
CC1(C)Cc2ccccc2C(NNC(=O)c2ccccc2)=N1 | 6% | -32% | -1% | 9% | 9%
CC(=O)c1ccc2c(c1)N(CCCN1CCN(CCO)CC1)c1ccccc1S2 | x | u | x | x | -9%

Screening results (PubChem BioAssay)
